# Data from PubChem BioAssay AID1159580 (chemical genetic matrix, 2015).
# Values joined by “and” are separate entries in the source; they are usually repeats but may differ in a detail not shown here. Equal entries are not always repeated. In all, about 5,500 compounds went through this assay and about 2,000 (36%) were called active. Another 18% or so got no clear call; they are omitted. The list shows a part of the results. Values without a mark were called inactive. Cut-off read from the data, not from the text of the source: active = normalized growth mostly below about 0.91 (no sharp cut-off); inconclusive = no clear call, values can overlap the other calls; inactive = mostly above about 0.92.
# Experiment: chemical genetic growth profiling, strain panel (AID 1159580);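 note: tested at 20 µM; growth read once vehicle control cultures reached saturation at 30 °C; 1 = growth at the plate median or of vehicle wells; lower values mean less growth of the strain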
# Conditions: S. cerevisiae deletion strains, growth OD
structure (smiles),measurement,setting,value
Cc1cc(O)cc(C)c1Cl,normalized growth,"locus YAL021C, strain ccr4, active compounds read low",0.918
same,normalized growth,"locus YAL026C, strain drs2, active compounds read low",0.831 (active)
same,normalized growth,"locus YAL030W, strain snc1, active compounds read low",0.961
same,normalized growth,"locus YBL061C, strain skt5, active compounds read low",0.914 (active)
same,normalized growth,"locus YBR009C, strain hhf1, active compounds read low",0.873 (active)
same,normalized growth,"locus YBR021W, strain FUR4, active compounds read low",1.04
same,normalized growth,"locus YBR023C, strain chs3, active compounds read low",0.899 (active)
same,normalized growth,"locus YBR171W, strain sec66, active compounds read low",0.912
same,normalized growth,"locus YBR229C, strain ROT2, active compounds read low",0.993
same,normalized growth,"locus YBR231C, strain swc5, active compounds read low",0.945
same,normalized growth,"locus YBR279W, strain paf1, active compounds read low",0.899 (active)
same,normalized growth,"locus YCL011C, strain gbp2, active compounds read low",0.906 (active)
same,normalized growth,"locus YCL016C, strain dcc1, active compounds read low",0.892 (active)
same,normalized growth,"locus YCL029C, strain bik1, active compounds read low",0.981
same,normalized growth,"locus YCL061C, strain MRC1, active compounds read low",0.916 (active)
same,normalized growth,"locus YCL069W, strain vba3, active compounds read low",0.929
same,normalized growth,"locus YCR088W, strain abp1, active compounds read low",0.891 (active)
same,normalized growth,"locus YDL005C, strain med2, active compounds read low",1.02
same,normalized growth,"locus YDL035C, strain GPR1, active compounds read low",0.942
same,normalized growth,"locus YDL040C, strain nat1, active compounds read low",0.968
same,normalized growth,"locus YDL074C, strain BRE1, active compounds read low",0.968
same,normalized growth,"locus YDL101C, strain DUN1, active compounds read low",1.01
same,normalized growth,"locus YDL185W, strain tfp1, active compounds read low",0.988
same,normalized growth,"locus YDL192W, strain arf1, active compounds read low",1.02
same,normalized growth,"locus YDR001C, strain nth1, active compounds read low",0.951
same,normalized growth,"locus YDR069C, strain doa4, active compounds read low",0.992
same,normalized growth,"locus YDR101C, strain arx1, active compounds read low",0.928
same,normalized growth,"locus YDR137W, strain rgp1, active compounds read low",0.41 (active)
same,normalized growth,"locus YDR150W, strain NUM1, active compounds read low",0.998
same,normalized growth,"locus YDR159W, strain sac3, active compounds read low",0.588 (active)
same,normalized growth,"locus YDR162C, strain NBP2, active compounds read low",0.957
same,normalized growth,"locus YDR195W, strain ref2",1.35 [resistant] (active)
same,normalized growth,"locus YDR297W, strain sur2, active compounds read low",0.968
same,normalized growth,"locus YDR318W, strain mcm21, active compounds read low",0.981
same,normalized growth,"locus YDR334W, strain swr1, active compounds read low",0.957
same,normalized growth,"locus YDR335W, strain msn5, active compounds read low",0.898 (active)
same,normalized growth,"locus YDR388W, active compounds read low",1
same,normalized growth,"locus YDR392W, strain spt3, active compounds read low",0.653 (active)
same,normalized growth,"locus YDR502C, strain sam2, active compounds read low",0.949
same,normalized growth,"locus YEL003W, strain gim4, active compounds read low",0.965
same,normalized growth,"locus YEL037C, strain rad23, active compounds read low",0.953
same,normalized growth,"locus YEL061C, strain CIN8 (second series), active compounds read low",0.898 (active)
same,normalized growth,"locus YEL061C, strain CIN8, active compounds read low",0.988
same,normalized growth,"locus YER015W, strain faa2, active compounds read low",0.839 (active)
same,normalized growth,"locus YER016W, strain bim1, active compounds read low",0.874 (active)
same,normalized growth,"locus YER110C, active compounds read low",1
same,normalized growth,"locus YER111C, strain swi4, active compounds read low",0.905 (active)
same,normalized growth,"locus YER155C, strain BEM2 (second series), active compounds read low",0.603 (active)
same,normalized growth,"locus YER155C, strain BEM2, active compounds read low",0.992
same,normalized growth,"locus YER167W, strain BCK2, active compounds read low",0.975
same,normalized growth,"locus YFR010W, strain ubp6, active compounds read low",0.93
same,normalized growth,"locus YGL078C, strain dbp3, active compounds read low",0.919 (active)
same,normalized growth,"locus YGL086W, strain mad1, active compounds read low",0.945
same,normalized growth,"locus YGL167C, strain pmr1, active compounds read low",0.999
same,normalized growth,"locus YGL173C, strain kem1, active compounds read low",0.927
same,normalized growth,"locus YGL227W, strain vid30, active compounds read low",0.949
same,normalized growth,"locus YGL240W, strain doc1, active compounds read low",0.978
same,normalized growth,"locus YGL248W, strain PDE1, active compounds read low",0.999
same,normalized growth,"locus YGL253W, strain hxk2, active compounds read low",0.895 (active)
same,normalized growth,"locus YGR078C, strain PAC10, active compounds read low",0.974
same,normalized growth,"locus YGR135W, strain pre9, active compounds read low",0.994
same,normalized growth,"locus YGR252W, strain gcn5, active compounds read low",0.979
same,normalized growth,"locus YHR013C, strain ard1, active compounds read low",0.97
same,normalized growth,"locus YHR027C, strain rpn1, active compounds read low",0.838 (active)
same,normalized growth,"locus YHR030C, strain SLT2, active compounds read low",0.995 and 0.921
same,normalized growth,"locus YHR079C, strain IRE1 (second series), active compounds read low",0.996
same,normalized growth,"locus YHR079C, strain IRE1, active compounds read low",0.929
same,normalized growth,"locus YHR094C, strain hxt1, active compounds read low",1
same,normalized growth,"locus YHR129C, strain ARP1, active compounds read low",0.998
same,normalized growth,"locus YHR142W, strain chs7, active compounds read low",0.77 (active)
same,normalized growth,"locus YHR200W, strain rpn10, active compounds read low",0.984
same,normalized growth,"locus YIL066C, strain RNR3, active compounds read low",0.981
same,normalized growth,"locus YIL073C, strain SPO22, active compounds read low",1.04
same,normalized growth,"locus YIL125W, strain kgd1, active compounds read low",0.993
same,normalized growth,"locus YIR030C, strain dcg1, active compounds read low",0.998
same,normalized growth,"locus YJL092W, strain hpr5, active compounds read low",0.923
same,normalized growth,"locus YJL095W, strain BCK1 (second series), active compounds read low",0.951
same,normalized growth,"locus YJL095W, strain BCK1, active compounds read low",0.986 and 0.94
same,normalized growth,"locus YJL115W, strain asf1, active compounds read low",0.997
same,normalized growth,"locus YJL129C, strain trk1, active compounds read low",0.899
same,normalized growth,"locus YJL134W, strain LCB3, active compounds read low",0.998
same,normalized growth,"locus YJL154C, strain vps35, active compounds read low",0.96
same,normalized growth,"locus YJL164C, strain tpk1, active compounds read low",0.887 (active)
same,normalized growth,"locus YJL166W, strain qcr8, active compounds read low",0.849 (active)
same,normalized growth,"locus YJL168C, strain set2, active compounds read low",1
same,normalized growth,"locus YJL187C, strain SWE1 (second series), active compounds read low",1
same,normalized growth,"locus YJR043C, strain POL32, active compounds read low",0.96
same,normalized growth,"locus YJR066W, strain TOR1, active compounds read low",0.955
